Assay results as given in paper PMC7819943, “Rice protein-binding microarrays: a tool to detect cis-acting elements near promoter regions in rice”.
In all, about 68,000 sequences were measured (“fluorescence intensity (a.u.)”: median about 9,100, highest 2% from about 16,000 on). What follows is part of a selection rich in the highest values, with near analogues and random picks from the rest.

The sequences below were run against OsWRKY34 (Oryza sativa, UniProt Q0JBA9 1-250) (assay: protein-binding microarray (RPBM); PBS, 2% BSA, 51.3 ng/ul salmon testes DNA, 50 uM zinc acetate, 200 nM TF, 25 C, 1 h; high values mean tight binding). Conditions: protein: recombinant; tags: N-terminal polyhistidine and DsRed monomer fusion (pET32a); label: CyDye5-dUTP incorporated in the synthesized complementary strand; 3' TTTTT single-stranded linker to array surface; dsDNA, one strand shown.
Sequence of OsWRKY34 (Q0JBA9 entry or part of it): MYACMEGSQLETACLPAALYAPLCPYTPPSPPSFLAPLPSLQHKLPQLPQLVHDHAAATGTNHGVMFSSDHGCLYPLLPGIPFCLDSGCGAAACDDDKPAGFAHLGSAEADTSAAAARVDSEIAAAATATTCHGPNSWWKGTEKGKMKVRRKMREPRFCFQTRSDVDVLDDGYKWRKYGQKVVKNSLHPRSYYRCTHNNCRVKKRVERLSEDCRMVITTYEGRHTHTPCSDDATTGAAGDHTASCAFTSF
Summary of the method: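 In PBS with 2% BSA, salmon testes DNA and 50 µM zinc acetate, 200 nM protein was incubated on a custom Agilent array at 25 °C for 1 h and then washed off. The array had been made double-stranded by primer extension with Cy5-dUTP and blocked with 2% BSA. The proteins were transcription factors fused N-terminally to polyhistidine and DsRed, expressed in E. coli BL21-CodonPlus and purified on Ni–NTA. The binding signal is per-feature fluorescence intensity (arbitrary units) from an Axon 4000B scanner.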

Row | Sequence | binding signal
1 | TCGGCCCGAGCGGTGGCGGTGGCGGTGGCGGAGGAGGAGGCGGAGTCACCTAGTGCAG | 10100 fluorescence intensity (a.u.)
2 | TGGGTTTTATTTTCCCATTCTTTCGAGCTATTTTGACGGACGGAGTCACCTAGTGCAG | 8220 fluorescence intensity (a.u.)
3 | ATTGAAACATGATCCGAGTCATAGCCTGACTGGAATTCTTCGGAGTCACCTAGTGCAG | 9120 fluorescence intensity (a.u.)
4 | CATATCTAACTTTTGACCATCCGTTTTATTTAAAAAAATACGGAGTCACCTAGTGCAG | 8310 fluorescence intensity (a.u.)
5 | TTTTTATACTGTTGGTACATATTCAAATTTGTCAAACATTCGGAGTCACCTAGTGCAG | 8960 fluorescence intensity (a.u.)
6 | ATCAACCAGTAATCAATTGACCAAGCGGTTCTTGCGCCTACGGAGTCACCTAGTGCAG | 9780 fluorescence intensity (a.u.)
7 | GACCGCCGCCGCTTGAGCTGACCTGACCCCGAGCCGAGCCCGGAGTCACCTAGTGCAG | 8250 fluorescence intensity (a.u.)
8 | TACGCGTTATTTGTTTTTCGCAGCGTTTCCTTTTTTTTTTCGGAGTCACCTAGTGCAG | 9540 fluorescence intensity (a.u.)
9 | ATTTTAATATTTGACGCCGTTGACTTTTTGTATGTTTGACCGGAGTCACCTAGTGCAG | 42500 fluorescence intensity (a.u.)
10 | CTCTCTTTTCCTTTTCTAATTTTAGATTTTATTTTATTTTCGGAGTCACCTAGTGCAG | 8600 fluorescence intensity (a.u.)
11 | CTAACCCGCGCCCCAACCCTAGCCGCCTCCGCCCCGCCTCCGGAGTCACCTAGTGCAG | 8920 fluorescence intensity (a.u.)
12 | TTGACACCATTGACTTTTTTAAACATGTTTGACCGTTCGTCGGAGTCACCTAGTGCAG | 15100 fluorescence intensity (a.u.)
13 | GATAGGGTTAGGGATGGATAGGGTTTCCTTGAGGGTAGTTCGGAGTCACCTAGTGCAG | 16400 fluorescence intensity (a.u.)
14 | GATGTGAATCACCCTTTGCTTTGCTGAATCTACTCCTACACGGAGTCACCTAGTGCAG | 10600 fluorescence intensity (a.u.)
15 | ATGTAGATGTGGTCATGTGGGTGCTATCTGTGTGGGTGATCGGAGTCACCTAGTGCAG | 9360 fluorescence intensity (a.u.)
16 | GTGCTCATCCGCCTCCTCGGGTCGTCTCCATCGACCTCCTCGGAGTCACCTAGTGCAG | 9120 fluorescence intensity (a.u.)
17 | AACGATGACGACGTGTGCGCGCTGTTGTTTTTTTGTCCCACGGAGTCACCTAGTGCAG | 19700 fluorescence intensity (a.u.)
18 | TGCTAAAAAGTCAACGGTGTCAAACATTTCGAAACGGAGGCGGAGTCACCTAGTGCAG | 10900 fluorescence intensity (a.u.)
19 | GATTTAGCCAGTATAATTTGGCTTCTTACCTATCCATTTTCGGAGTCACCTAGTGCAG | 9130 fluorescence intensity (a.u.)
20 | GCCCTTCCTCTCCTCACTCACACTGCCCTGTTCATCTCTTCGGAGTCACCTAGTGCAG | 8540 fluorescence intensity (a.u.)
21 | CTTCCTCCGTTTCACAATGTAAGTCGTTCTAGCATTTTTCCGGAGTCACCTAGTGCAG | 8110 fluorescence intensity (a.u.)
22 | GCACCAAGGCCAATACTTGTCCGGATCACCAAGGACACCTCGGAGTCACCTAGTGCAG | 8020 fluorescence intensity (a.u.)
23 | GGTTGTGTTCTTGTTGGCGAGGAGGAGAGAGGGGTGGGGTCGGAGTCACCTAGTGCAG | 14700 fluorescence intensity (a.u.)

Row | Sequence | binding signal
24 | CGAAATGTTTGACGTCGTTGACTTTTTAGCACATGTTTAACGGAGTCACCTAGTGCAG | 22800 fluorescence intensity (a.u.)
25 | AAAATTCTTGGTCTTCTTGGTCTCGGTTAGTTCGGTTCGACGGAGTCACCTAGTGCAG | 8110 fluorescence intensity (a.u.)
26 | CCACTGACTACTGATGGGTGTGTTGATAGTGTTTTGTCAGCGGAGTCACCTAGTGCAG | 8870 fluorescence intensity (a.u.)
27 | CAGGGTTTGGATGTGGATATGGTTTCTTCAAGGGTATTTTCGGAGTCACCTAGTGCAG | 16400 fluorescence intensity (a.u.)
28 | CAGGAGGGGTGGGTTGTTGTTCGGTGGTGTGGACCCGTGCCGGAGTCACCTAGTGCAG | 17700 fluorescence intensity (a.u.)
29 | AATCGATTCTCCACTACTCTCTCGTCATTGTTCCCATGTTCGGAGTCACCTAGTGCAG | 20100 fluorescence intensity (a.u.)
30 | ATCTGATTTTTATTTTCAGCATATGCATCGTTTTCATGTTCGGAGTCACCTAGTGCAG | 10200 fluorescence intensity (a.u.)
31 | TTACTACTGCATTATCAAGTGTATCTTGCCATGTACTTCCCGGAGTCACCTAGTGCAG | 12100 fluorescence intensity (a.u.)
32 | GCCGGATCCAGATCTCCACCGCCTCGCCTCGCCGCGCCGCCGGAGTCACCTAGTGCAG | 10400 fluorescence intensity (a.u.)
33 | GGCGTTGGTCACCTCCCGTGAGTCGTCCTCTATTCCTCTTCGGAGTCACCTAGTGCAG | 11100 fluorescence intensity (a.u.)
34 | GTCCGCATCCAATTCCCGGGCCATTCGAAATCCCCAACACCGGAGTCACCTAGTGCAG | 10200 fluorescence intensity (a.u.)
35 | GTTTTACTAGTGAATTTTCTTTTCTTTGCTTCGTTTAATGCGGAGTCACCTAGTGCAG | 8930 fluorescence intensity (a.u.)
36 | CTGTTGACTTTTTCTTATATGTTTGACCATTCGTCTTATTCGGAGTCACCTAGTGCAG | 24600 fluorescence intensity (a.u.)
37 | GGGGTGGTTTTGGCTGAGCTGCTTGTGTCCTCTTCTTGCTCGGAGTCACCTAGTGCAG | 18400 fluorescence intensity (a.u.)
38 | TTCTCCATTTTTTCATGGTTGACTCTAATCTTCATGACTACGGAGTCACCTAGTGCAG | 8280 fluorescence intensity (a.u.)
39 | AGTCCGTGCTGCAGATCTGCTCTTTTCTCTTCGTTTAACTCGGAGTCACCTAGTGCAG | 10300 fluorescence intensity (a.u.)
40 | GGGGCGGCAGTGGATGGCGGTTGGGCGGCGGTGCGGGGAGCGGAGTCACCTAGTGCAG | 12200 fluorescence intensity (a.u.)
41 | CTTGGGCGTCTTGTGTTTGTGGGTGAGGTAGCCAGCTGCCCGGAGTCACCTAGTGCAG | 9910 fluorescence intensity (a.u.)
42 | GACGCTGTTGACTTTTTCTCACATGTTTGACCATTCGTCTCGGAGTCACCTAGTGCAG | 28900 fluorescence intensity (a.u.)
43 | CGACGCGCCATCGCCTCGCCTCTCACCTACTGCCTCGTCCCGGAGTCACCTAGTGCAG | 8820 fluorescence intensity (a.u.)
44 | TTGACCAACGTTTAACCATTCGTTTCATTTAATTTTTTTTCGGAGTCACCTAGTGCAG | 10800 fluorescence intensity (a.u.)
45 | TCTCGCTCCTCATGCTCCTCTCCCGGCGGCGACGCTATGCCGGAGTCACCTAGTGCAG | 8080 fluorescence intensity (a.u.)
